Sampled rows, rich in hits. Any-hit rate of the full collection: about 3.8%.
Beta2AR agonist = beta2AR agonists driving receptor internalization, primary screen, cell-based, FAP fluorogen, flow cytometry | response, % (no concentration beside the values) | 340,000 tested, 0.43% active | Beta-2 adrenergic receptor (Homo sapiens), P07550 | AID 504454, 2011 | Am2.2-beta2AR cells;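 active means response above a set limit, near 3 SD of response in nonfluorescent compounds, cut at about 42% in these data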
Target sequence (P07550 whole entry, looked up): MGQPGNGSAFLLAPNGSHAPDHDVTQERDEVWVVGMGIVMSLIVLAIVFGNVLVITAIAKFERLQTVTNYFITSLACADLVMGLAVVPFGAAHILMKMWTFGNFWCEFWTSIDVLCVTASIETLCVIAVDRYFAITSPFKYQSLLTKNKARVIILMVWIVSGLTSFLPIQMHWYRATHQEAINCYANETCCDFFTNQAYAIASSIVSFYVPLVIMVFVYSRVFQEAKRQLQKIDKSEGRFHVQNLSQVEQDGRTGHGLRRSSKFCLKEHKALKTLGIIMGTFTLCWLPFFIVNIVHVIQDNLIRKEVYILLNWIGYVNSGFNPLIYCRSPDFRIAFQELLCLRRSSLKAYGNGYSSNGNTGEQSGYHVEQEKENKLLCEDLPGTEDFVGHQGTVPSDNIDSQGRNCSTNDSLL
tim23-1 inh = growth inhibitors of tim23-1 mutant yeast, primary screen, luminescence, uHTS. 330,000 tested, 1.3% active. AID 463212, 2010. S. cerevisiae tim23-1 growth, BacTiter-Glo luminescence, 24 h. inhibition, % at 20 µM;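 active means growth inhibition of the mutant yeast at or above 50%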;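 further: temperature-sensitive mutant grown at 25 °C; plate controls were DMSO-treated mutant yeast for no effect and medium wells lacking yeast for full effect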
tim10-1 inh = growth inhibitors of tim10-1 mutant yeast, primary screen, luminescence, uHTS. S. cerevisiae tim10-1 ts strain growth, BacTiter-Glo, 24 h. inhibition, % at 20 µM. 330,000 tested, 2.2% active. AID 463190, 2010;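 active means inhibition of at least 40%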;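 further: mutant grown at 25 °C; 0% = DMSO wells with yeast and 100% = wells holding no yeast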
TIM10 inh = growth inhibitors of isogenic TIM10 control yeast, primary screen, counter-screen for tim10-1 yeast inhibitor project, luminescence, uHTS. S. cerevisiae TIM10 strain growth, BacTiter-Glo luminescence, 24 h. inhibition, % at 10 µM. 330,000 tested, 1.4% active. AID 463195, 2010;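 active means inhibition of 40% or more at the single tested concentration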;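 further: wild-type TIM10 isogenic control strain grown at permissive 25 °C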
PfHsp90 yeast 2 = growth inhibition of PfHsp90-expressing yeast, primary screen, antimalarial PfHsp90 inhibitor project, S. cerevisiae, BacTiter-Glo luminescence, single point, set 2; BacTiter-Glo ATP, 48 h; yeast lacking PDR1 and PDR3 efflux regulators; inhibition, % at 9.4 µM; 310,000 tested, 0.32% active; AID 504621, 2011;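 active means every replicate shows inhibition above about 80%, whatever the replicate mean, limit read from the data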;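 further: 0% = DMSO neutral controls and 100% = 20 µM radicicol positive controls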
tim10-1 conf = growth inhibitors of tim10-1 mutant yeast, confirmation, single concentration, luminescence, S. cerevisiae; shares compounds with tim10-1 inh; S. cerevisiae tim10-1 ts strain growth, BacTiter-Glo, 24 h; inhibition, % at 20 µM; 7,400 tested, 56% active;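 active means inhibition of yeast growth at or above a set limit in either of two repeat tests at 20 µM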;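 further: tim10-1 mutant grown at permissive 25 °C to find synthetic lethal compounds; 0% = DMSO yeast wells and 100% = medium wells without yeast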
tim10 confirm = growth inhibitors of wild-type TIM10 yeast, confirmation, counter-screen for tim10-1 synthetic lethality project, single concentration, luminescence, S. cerevisiae; inhibition, % at 10 µM; S. cerevisiae tim10 strain growth, BacTiter-Glo luminescence, 24 h; 4,600 tested, 63% active; shares compounds with TIM10 inh;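 active means inhibition of yeast growth at or above a set limit in either of two replicates at 10 µM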;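 further: this counterscreen used the strain with wild-type TIM10; 0% = yeast with DMSO and 100% = medium wells lacking yeast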
tim23-1 conf = tim23-1 mutant yeast growth inhibitors, confirmation, luminescence, single concentration; shares compounds with tim23-1 inh; S. cerevisiae tim23-1 growth, BacTiter-Glo luminescence, 24 h; inhibition, % at 20 µM; 4,400 tested, 83% active; AID 463218, 2010;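 active means inhibition above about 39% in either of two replicate wells at 20 µM, limit read from the data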;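 further: temperature-sensitive tim23-1 mutant grown at 25 °C; 0% = DMSO wells with yeast and 100% = medium wells without yeast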
Numbers without * were called inactive; x = no result given.

SMILES	Beta2AR agonist	tim23-1 inh	tim10-1 inh	TIM10 inh	PfHsp90 yeast 2	tim10-1 conf	tim10 confirm	tim23-1 conf
Cc1ccc(N2CC(C(=O)Nc3nnc(SCCN4CCOCC4)s3)CC2=O)cc1 (stereo unspecified)	8	-3	-16	8	-2	x	x	x
O=C(Nc1ccc(OCC(=O)N2CCC(Cc3ccccc3)CC2)cc1)c1ccco1	-18	72*	59*	68*	16	60*	43*	79*
CCn1c(O)c(C2=c3ccccc3=NC2=O)c2cc(Br)ccc21	x	75*	61*	60*	x	51*	68*	69*
CC(Oc1ccccc1)C(=O)Nc1nc(-c2ccccn2)cs1 (stereo unspecified)	-11	35	23	18	x	x	x	x
CCCCN(C(=O)c1[nH]c(C)c(C(=O)OCC)c1C)c1c(N)n(CCCC)c(=O)[nH]c1=O	0	-10	-2	-1	-23	x	x	x
COc1ccc(C(=O)/C=C/Sc2nc3ccccc3o2)cc1	27	75*	50*	38	4	38*	x	66*
CCCCCCCCCC[N+](C)(C)CC/C=C1/c2ccccc2Sc2ccc(Cl)cc21	2	92*	98*	83*	106*	97*	86*	94*
COc1ccc(C(=O)C(C)OC(=O)COc2ccccc2)cc1 (stereo unspecified)	4	-2	0	-5	x	x	x	x
O=C(OCC(O)C(O)C(O)C(SCc1ccccc1)SCc1ccccc1)c1ccccc1 (stereo unspecified)	1	x	x	x	-18	x	x	x
COc1cc(/C=C/C(=O)c2ccc3c(c2)OCCO3)cc(Br)c1OCC(=O)N(C)C	10	24	22	26	-12	x	x	x
CC(C)(C)CC(C)(C)NC(=O)CSCC(=O)Nc1ccc2ccccc2c1	5	67*	64*	35	12	35*	x	52*
CCCCCC/C(=N/O)c1ccccn1	8	60*	42*	57*	-38	6	-8	52*
Cc1ccccc1NC(=O)CSc1nnc(-c2ccccc2)n1-c1ccccc1	-2	10	11	5	-16	x	x	x
O=C1CC(c2ccccc2)CC(O)=C1C=Nc1cccc(Cl)c1 (stereo unspecified)	-7	85*	89*	90*	105*	79*	94*	85*
Cc1ccc(S(=O)(=O)N2C[C@@H]3[C@H]4CC[C@H](C4)[C@@H]3[C@@H](C)[C@@H]2c2ccn([Si](C(C)C)(C(C)C)C(C)C)c2)cc1	-1	24	11	-6	x	x	x	x
O=C(Nc1cccc2nsnc12)c1cc2c(cc1Cl)Sc1nccn1S2(=O)=O	4	x	x	x	-14	x	x	x
O=C(Oc1c(Cl)cc(Cl)c2cccnc12)c1cccs1	15	56*	44*	64*	99*	48*	57*	62*
CC1Cc2ccccc2N1C(=O)CN1CCC(n2nnc3cc(C(F)(F)F)ccc32)CC1 (stereo unspecified)	-5	50*	41*	29	-22	38*	x	42*
Cc1cc(=O)[nH]c(SCC(=O)C23CC4CC(CC(C4)C2)C3)c1C#N	5	74*	66*	73*	23	60*	59*	49*
Cc1cc(C)cc(NC(=S)Nc2ccc(Cl)c(Cl)c2)c1	12	79*	62*	43*	11	56*	37*	75*
Cc1oc2c(c(=O)c1C)C(=O)CC(c1ccccc1)C2 (stereo unspecified)	4	20	8	10	x	x	x	x
Cc1cc2n(n1)SC(Nc1cc(Cl)ccc1Cl)N2 (stereo unspecified)	-3	55*	47*	48*	-9	35*	45*	37*
COc1cccc(CN2C(=O)CCC2(C)C(=O)NCCc2ccc(OC)c(OC)c2)c1 (stereo unspecified)	-15	15	7	8	6	x	x	x

Source: PubChem
